Measurements: PubChem BioAssay AID623959 (National Center for Advancing Translational Sciences (NCATS), 2012)
In all, about 1,400 compounds went through this assay and fewer than 10 were called active. Inconclusive results (about 8%) are left out. Calls come from the whole dose curve; as a rule, active = well fitted curve in the direction sought with a large enough effect; inconclusive = small, poorly fitted or top-dose-only effect, or another doubt; inactive = no such curve, though single readings can be large or run the other way. The list is a sample of the results.

These compounds were tested against Transient receptor potential cation channel subfamily V member 1 (Homo sapiens) (UniProt Q8NER1) (assay: qHTS Assay for Compounds that Act as Potentiators of the Vanilloid Receptor 1: Hit Validation). Settings: TRPV1-expressing cells, Fluo-8 calcium influx, capsaicin EC20; series mostly up to 42.1 µM; activity change, positive = potentiation: at the top concentration.
Chain of Transient receptor potential cation channel subfamily V member 1 (Homo sapiens) (Q8NER1 whole entry, looked up): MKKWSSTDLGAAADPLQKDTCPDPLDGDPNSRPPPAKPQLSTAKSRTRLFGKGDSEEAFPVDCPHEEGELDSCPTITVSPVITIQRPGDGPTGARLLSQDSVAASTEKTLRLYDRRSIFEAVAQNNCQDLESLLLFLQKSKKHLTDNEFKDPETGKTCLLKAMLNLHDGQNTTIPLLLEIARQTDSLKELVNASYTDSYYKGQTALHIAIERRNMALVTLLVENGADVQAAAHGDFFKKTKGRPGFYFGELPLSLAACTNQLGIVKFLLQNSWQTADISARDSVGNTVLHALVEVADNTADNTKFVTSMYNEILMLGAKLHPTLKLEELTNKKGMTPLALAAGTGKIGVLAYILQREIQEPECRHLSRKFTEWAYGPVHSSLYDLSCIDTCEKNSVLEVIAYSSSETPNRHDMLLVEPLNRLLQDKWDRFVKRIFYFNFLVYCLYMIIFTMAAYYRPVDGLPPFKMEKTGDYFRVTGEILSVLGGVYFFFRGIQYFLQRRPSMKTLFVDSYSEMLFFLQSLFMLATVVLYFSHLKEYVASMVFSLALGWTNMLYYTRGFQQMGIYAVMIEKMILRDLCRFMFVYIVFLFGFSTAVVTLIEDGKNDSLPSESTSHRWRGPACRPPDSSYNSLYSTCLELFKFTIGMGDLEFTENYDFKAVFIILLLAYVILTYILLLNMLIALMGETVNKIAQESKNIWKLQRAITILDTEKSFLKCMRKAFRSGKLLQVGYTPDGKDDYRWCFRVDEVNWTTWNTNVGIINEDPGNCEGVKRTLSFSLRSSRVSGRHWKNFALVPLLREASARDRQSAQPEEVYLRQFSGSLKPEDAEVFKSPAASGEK
Source text: The transient receptor potential ion channel, family V, number 1, (TRPV1) is one of the most important molecular transducers of painful stimuli and a potential target for analgesic drug development. Although recent clinical trials with orthosteric antagonists have not produced a successful drug because of a hyperthermia side effect and their tendency to block thermal noxious pain, this ion channel is undeniably well placed in the pain pathway, and the idea of blocking pain signals before they enter the CNS is an excellent concept and of proven efficacy when TRPV1 agonists are used. We propose a new approach involving allosteric modulation to impose an activity-dependent constraint within the context of inflammation and tissue damage that would alter the responsiveness of the channel in a way that an orthosteric vanilloid antagonist cannot achieve. We believe that the allosteric modulator approach has not been explored for this target. The main goal of this proposal is to identify additional, new, potent allosteric modulators of TRPV1 that can be used to investigate TRPV1 function. Our recent report provides evidence of proof of concept, but the compounds are just at the edge of utility in terms of potency. […] The question of whether they can be used as analgesic agents is complex, but if suitable compounds are identified then testing for analgesic properties will be conducted. Compounds identified as agonists were re-tested in the primary screen for hit validation. NIH Chemical Genomics Center [NCGC] NIH Molecular Libraries Probe Centers Network [MLPCN] MLPCN Grant: MH089480 Assay Submitter (PI): Michael Iadarola, National Institute of Dental and Cranofacial Research
Upon TRPV1 activation in TRPV1 cells, the channel opens and extracellular cations flow through the channel into the cytosol. A calcium binding dye (Fluo-8) becomes fluorescent when bound to calcium. This dye is pre-loaded into cells and is used as a marker for calcium influx. The amount of accumulated calcium is precisely quantified using the FDSS kinetic reader and the calcium dye. For the HTS assay, freshly prepared cells are plated at a density of 2000/well in 3 ul medium in 1536-well plates and cultured overnight at 35.5C. Cells will be loaded with 1 ul of the homogeneous calcium dye (ABD Bioquest) at room temperature for 40 to 90 minutes. Plates will be loaded into the FDSS kinetic reader and a 1 sec / cycle for 10 second baseline signal will be measured. Compound library will then be added with a pintool at 23 nl and measured kinetically for 3 minutes. This portion of the read is considered the agonist portion of the screen. Following the 3 minutes of incubation, an on board pipettor will deliver 1 ul of capsaicin for a final concentration equal to the EC20. Signal will be measured kinetically for an additional 2 minutes. This portion of the read is considered the allosteric enhancer portion of the screen. The FDSS reader has a standard filter set capable of measuring calcium bound Fluo-8 (ex=480 and em=520 nm).
Potency is the fitted concentration of half-maximal effect.
Throughout, for activity change, positive = potentiation: % of control where 0% means no effect.

Activity change, positive = potentiation, inactive:
O=C(Cn1c(NCCCO)nc2ccccc21)c1ccc(Cl)cc1 -7.03%
C=C(C(=O)Nc1ccccc1)c1ccc(C)cc1 -6.44%
COc1cc2[nH]c(C(=O)Nc3ccc(F)cc3)cc2c(OC)c1OC -38.3%
COc1ccc2c(c1)C(c1ccc(Cl)cc1)NC(=O)C2 (stereo not drawn) -5.08%
CCc1ccc(NC(=O)C2CCCN(S(=O)(=O)c3c(C)[nH]c(=O)[nH]c3=O)C2)cc1 (stereo not drawn) -5.4%
CC(=O)Nc1cccc(NC(C)=O)n1 -5.38%
CCOC(=O)C(Cc1ccccc1)C(=O)Nc1cccc(C)c1 (stereo not drawn) -5.17%
Cc1nc(Nc2cccc(Cl)c2)c2oc3ccccc3c2n1 -38.3%
COc1ccc(C(=O)N/N=C/c2ccc(OC)c(CSc3ccccn3)c2)cc1 6.12%
COc1cccc(CNC(=S)Nc2cccc(Cl)c2C)c1 -38.9%
COCCNC(=O)CCc1c(C)nc2c(c(C)nn2-c2ccc(C)cc2)c1C -38.5%
CSCCC(NC(=O)c1ccc(Cl)cc1)C(=O)NC(C)(C)C (stereo not drawn) -9.12%
O=C(CSc1nc2ccccc2[nH]1)c1ccccc1F 3.85%
CCc1ccc(NC(=O)c2ccc(S(=O)(=O)NCc3cccnc3)cc2)cc1 -35.4%
CS(=O)(=O)N1N=C(c2cccs2)CC1c1ccc(Cl)o1 (stereo not drawn) 0.108%
CCOC(=O)c1c(C)[nH]c(C)c1C(=O)CN1C(=O)NC(CC(C)C)C1=O (stereo not drawn) 0.659%
Cn1nc(C(C)(C)C)cc1C(=O)NCc1ccc(N2CCCC2=O)cc1 -1.47%
Cn1ncc([N+](=O)[O-])c1C(=O)Nc1ccccc1 -1.33%
Cc1cc(C)c(C#N)c(Cl)n1 -10.6%
Cc1cccc(NCc2cc(Cl)cc(Cl)c2O)n1 -19.8%
CC1CC(C)CN(C(=O)c2cc(S(=O)(=O)N3CCCCC3)ccc2Cl)C1 (stereo not drawn) -37.9%
NC(=O)c1ccc(-n2nnnc2Oc2ccccc2C(=O)N2CCOCC2)cc1 1.65%
Cc1oc(C(C)(C)C)cc1C(=O)N1CCCC1C(=O)O (stereo not drawn) -8.94%
COc1ccc(CCNC(=O)c2noc3c2CCCC3)cc1OC -9.36%
COc1ccc(-n2c(SCC(N)=O)nc3nc4c(cc3c2=O)COC(C)(C)C4)cc1 13.3%
CC(C)Oc1ccc(NC(=O)c2ccncc2)cc1 -33.9%
CSCCCN1CC[C@@H](N2CCN(c3ccccc3F)CC2)[C@H](O)C1 12.5%
CCCN1C(=O)/C(=C/c2ccncc2)SC1=S -8.91%
CCOC(=O)[C@H]1[C@H]2COc3ccc(Cl)cc3[C@@H]2N2C(=O)c3ccc(C)cc3NC(=O)[C@@]12C -38.4%
COc1ccc(C(=O)N(C)C2CCCN(Cc3ccccc3F)C2)cc1OC (stereo not drawn) -1.05%
CCOCc1c(C(=O)Nc2ccc(OC)nc2)oc2ccccc12 -32.4%
Cc1nc([N+](=O)[O-])c(C(=O)OCc2ccccc2)n1C -4.18%
O=[N+]([O-])c1ccc(O)c(/C=N/Nc2ccccc2[N+](=O)[O-])c1 8.79%
CS(=O)(=O)Nc1nc2ccccc2[nH]1 -7.67%
N#C/C(=N\Nc1ccc([N+](=O)[O-])cc1)C(=N)N1CCOCC1 -13.4%
CN(Cc1ccccc1Cl)C(=O)c1cc2ccccc2o1 -15%
O=C(CSc1nc(C2CC2)nc2ccccc12)N1CCCCC1 -6.58%
O=C(O)c1sccc1S(=O)(=O)N1CCN(c2ccc(C(F)(F)F)cn2)CC1 -3.75%
Cc1cc(NC(=O)C(C)C)ncc1NC(=O)c1cccc(F)c1 -6.46%
Cn1c(=O)c2ccccc2n(CC(=O)Nc2ccc3c(c2)OCCO3)c1=O -4.73%
Cc1ccccc1C(=O)Nc1nnc(-c2ccc(C(C)(C)C)cc2)s1 -7.15%
NC(=O)C1(c2ccccc2)OC1c1ccccc1 (stereo not drawn) -9.87%
CC(=O)c1c[nH]c(C(=O)NCc2ccccc2Cl)c1 7.13%
COc1ccc(C2=NCCn3nc4ccccc4c32)cc1 5.29%
O=C(Cc1nc2ccccc2[nH]1)c1ccc(Cl)cc1 3.7%
CCN(CC)CCN(Cc1cc2cc(C)ccc2[nH]c1=O)C(=O)Nc1ccccc1OC -7.28%
COc1cc(/C=N/NC(=S)Nc2cccnc2)cc(OC)c1OC -9.74%

Potency, active:
COc1ccc(-[n+]2c(C)cc(/C=C3\Sc4ccccc4N3C)cc2C)cc1 5.7 µM
